Hits are enriched below; roughly 12% of the tested compounds scored in any of these assays.
Shiga toxin inh: Shiga toxin inhibition; Vero cells, Shiga toxin protein synthesis inhibition reporter; 290,000 compounds, 9.2% hits; inhibition, % at 38.7 µM; in the data active = inhibition mostly above about 28%, no sharp cut-off; inactive = mostly below about 43%
FMDV inh: blocks foot and mouth disease virus | FMDV antiviral cell-based qHTS | Potency, µM (top dose mostly 57.9 µM), actives largely listed as inhibitors | 410,000 compounds, 1.2% hits | AID 1159524; calls by dose curve; tested in HEK293T cells; also: read-out not given here; nearly all actives have a fitted effect of over 45% in size
CHX counter: affects cycloheximide protein synthesis inhibition readout, counter-screen. cell reporter, cycloheximide protein synthesis inhibition counterscreen. max response, %. 300,000 compounds, 12% hits; in the data active = max response mostly above about 13%, no sharp cut-off; inactive = mostly below about 14%; also: read at 38.3 µM for the half of the compounds with a filed dose
Sm TGR block: S. mansoni TGR enzyme inhibition. Q962Y6. purified TGR, DTNB reduction, TNB absorbance 405 nm. Potency, µM (doses to about 114 µM), most hits filed as inhibitors. 360,000 compounds, 3% hits; active = well fitted inhibition curve with a large enough effect; inconclusive = small, poorly fitted or top-dose-only effect; inactive = no such curve, though single readings can be large or run the other way; also: nearly all actives have a fitted effect of over 60% in size
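First, TGR (20 nM dispensed) and NADPH were mixed with compound. Second, a 15 min room-temperature incubation followed. Third, further NADPH and then DTNB were added to start the reaction. Finally, TNB absorbance was monitored kinetically.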
Large screens that a line does not name were inactive.

COc1ccc(OCCN(C)Cc2c(O)ccc3ccccc23)cc1	CHX counter 18, Sm TGR block 1.1µM
CCCc1nn2c(=O)cc(COC(=O)c3cccc(NC(=O)c4cccs4)c3)nc2s1	none (no result: Shiga toxin inh, CHX counter)
O=[N+]([O-])c1ccc(COc2cccc3cccnc23)cc1	Shiga toxin inh 143, CHX counter 68
CCc1nn(C(C)C(=O)NCCN2CCN(c3cccc(C)c3C)CC2)c(=O)c2cc3occc3n12 (stereo not given)	FMDV inh 28µM
CCNC1=C(Cl)C(=O)c2ccccc2C1=O	none
Cc1ccc(N2CCN(C(=O)c3cc(COc4c(C)cccc4C)on3)CC2)c(C)c1	none
Nc1n[nH]c(N)c1N=Nc1cccc(F)c1	Shiga toxin inh 34.4
CCN(Cc1ccncc1)Cc1ccc2c(c1)CN(C(=O)c1ccc(C)cc1)CCO2	none (no result: Shiga toxin inh, CHX counter, Sm TGR block)
COc1cccc(CNC(=O)CN2N=C(c3ccc(C)cc3)CCC2=O)c1	none (no result: Shiga toxin inh, CHX counter)
CCOc1cnn(-c2cc(Oc3ccc(C)cc3)ncn2)c(=O)c1Cl	none
Cc1nc2ccc(NC(=O)COc3cccc(F)c3)cc2s1	CHX counter 26
O=C(Oc1cc(=O)oc2c1c(=O)n1c3c(cccc23)CC1)c1ccc(F)cc1	Sm TGR block 25µM
Cc1ccc(-c2nnc3sc(CCc4ccccc4)nn23)cc1	Shiga toxin inh 47.5, CHX counter 18.7 (no result: FMDV inh)
COc1ccc(/C=C(\C#N)c2nc3ccccc3[nH]2)cc1O	Shiga toxin inh 29, CHX counter 19
COC(=O)c1ccc(COc2ccccc2/C=N/NC(=O)c2cccnc2)cc1	CHX counter 28
COCCn1c(=NC(=O)CCS(=O)(=O)c2ccccc2)sc2cc(F)ccc21	Sm TGR block 39.8µM
Cc1ccc(NC2=C(Cl)C(=O)c3ccccc3C2=O)cc1	Shiga toxin inh 70.2, CHX counter 24.8, Sm TGR block 3.55µM
CCOC(=O)c1c(C)c(C(=O)NCc2ccc(Cl)cc2)c(C)n1C	none (no result: Shiga toxin inh, CHX counter)
CCOc1ccc(NC(=O)/C(C#N)=C\c2ccc(-c3ccc(Cl)cc3)o2)cc1	none (no result: Shiga toxin inh, CHX counter)
COc1ccc(/C=C/C(=O)c2ccc(OC)cc2OC)c(OC)c1	none
COc1cc(/C=C(\C#N)C(=O)Nc2cccc(C(=O)O)c2)ccc1OCc1ccc(F)cc1	Shiga toxin inh 61, CHX counter 25
COc1ccc(N=C2S/C(=C\c3ccco3)C(=O)N2CC(C)C)cc1	Sm TGR block 45µM
CC(=O)N1CCCc2cc(S(=O)(=O)N(C)CC(=O)Nc3ccc(C)cc3C)ccc21	none (no result: Shiga toxin inh, CHX counter)
O=C(N/N=C/c1ccc(Cl)cc1)C1CC12CCC2 (stereo not given)	Shiga toxin inh 133, CHX counter 53
Cc1ccc(C(=O)NCc2ccc(N(C)C)cc2)cc1NC(=O)c1nsc2ccccc12	none (no result: Shiga toxin inh, CHX counter)
Cc1ccc(C2=NN(C(=O)c3cccs3)C(c3ccccc3O)C2)cc1 (stereo not given)	CHX counter 22 (no result: Sm TGR block)
COc1cccc(C2=CC(c3ccccc3)n3ncnc3N2)c1 (stereo not given)	Sm TGR block 14.1µM (no result: FMDV inh)
Cc1ccc2nc(Cl)c3cc(C(=O)N4CCCC(C)C4)sc3c2c1 (stereo not given)	none (no result: Shiga toxin inh, CHX counter)
O=C1CCCN1CCCNC(=S)Nc1ccccc1Cl	Sm TGR block inconclusive
CC(C(=O)NC1C=CS(=O)(=O)C1)N1C(=O)/C(=C\c2ccccc2)SC1=S (stereo not given)	Shiga toxin inh 24, CHX counter 23
CCN(CC)CCn1c2c(c(SCC(=O)Nc3cccc(C(C)=O)c3)nc1=O)CCCC2	Sm TGR block 44.7µM (no result: Shiga toxin inh, CHX counter)
O=C(Nc1ccc([N+](=O)[O-])cn1)c1ccc2c(c1)OCO2	Shiga toxin inh 68, CHX counter 31
CC(C)(C)OC(=O)N1CCC(CC2CC(c3ccc(Cl)cc3)=NO2)(C(=O)NCC2CCCCC2)CC1 (stereo not given)	Shiga toxin inh 47, CHX counter 32
Cc1ccc(NC2CC(=O)N(c3ccc(C)cc3)C2=O)cc1 (stereo not given)	none
Cc1cc(NC(=O)c2ccco2)ccc1NC(=O)Cc1cccs1	Shiga toxin inh 32, CHX counter 20
CCN(CC)CCCNC(=O)c1c(C)oc2ncn(CC(C)C)c(=O)c12	none (no result: Shiga toxin inh, CHX counter)
CCOC(=O)C1(Cc2cccc(OC)c2)CCCN(C(=O)c2ccccc2C)C1 (stereo not given)	Shiga toxin inh 116, CHX counter 59
CCOc1ccccc1Oc1c(C)oc2cc(OC(=O)c3ccco3)ccc2c1=O	Sm TGR block 35µM (no result: FMDV inh)
CC1(C)Nc2ccccc2C(=O)N1NC(=O)c1ccccc1	FMDV inh inconclusive
COc1cc(Cn2c(=O)sc3ccccc32)ccc1OCCC(C)C	none (no result: Shiga toxin inh, CHX counter)
COc1ccc(NC(=O)NCc2ccccn2)cc1	none
O=C(COC(=O)c1ccccc1Nc1ccccc1)NCc1ccccc1	none
CCC(C)NC(=O)Cn1c(=O)n(Cc2ccc(C(=O)NCc3ccc(C)cc3)cc2)c(=O)c2ccccc21 (stereo not given)	none (no result: Shiga toxin inh, CHX counter)
CCCC(=O)Nc1cc(C(=O)NCc2ccccc2)ccc1S(=O)(=O)c1ccc(Cl)cc1	none (no result: Shiga toxin inh, CHX counter)
C=CCc1ccc(O)c(-c2cc(CC=C)ccc2O)c1	Sm TGR block 56µM
O=C(/C=C1\SC(=O)N(CC(=O)Nc2ccc(F)cc2)C1=O)Nc1ccc(Cl)cc1	Shiga toxin inh 85.9, CHX counter 31.7
Fc1ccc(-n2nnc(-c3ccccc3Cl)n2)cc1	none
Cc1c(Cl)cccc1NC(=O)NCc1ccccn1	CHX counter 15, Sm TGR block 40µM
CCc1nn(CC(=O)Nc2c(C)cccc2C)c(=O)c2cc3sccc3n12	none (no result: Shiga toxin inh, CHX counter)
O=C(Nc1cnccn1)c1cccs1	CHX counter 19
COc1ccc(NC(=O)c2cccnc2)c([N+](=O)[O-])c1	none
Cc1ccc(S(=O)(=O)NCC(=O)OCc2nnc(-c3ccccc3)o2)cc1C	CHX counter 20
CCOc1ccc(CN2CCNC(=O)C2CC(=O)NCCc2ccccn2)cc1 (stereo not given)	Sm TGR block inconclusive
Cc1nc2ccccc2c(=O)n1/N=C/c1ccccc1	none (no result: FMDV inh)
CCOc1ccccc1NC(=O)c1cc2ccccc2oc1=O	none
Cc1ccc(N(C(=O)CCl)C(C(=O)NC2CCCCC2)c2cccnc2)cc1C (stereo not given)	FMDV inh 7.94µM, Sm TGR block 14.1µM
Oc1ccccc1C=NNC(=S)NN=Cc1ccccc1O	none (no result: Shiga toxin inh, CHX counter, Sm TGR block)
COc1cc(-c2cc(C(=O)Nc3ccc(S(=O)(=O)NCc4ccco4)cc3)c3ccccc3n2)cc(OC)c1OC	FMDV inh inconclusive

High-throughput results deposited in PubChem by National Center for Advancing Translational Sciences (NCATS).
